Assay results as given in PubChem BioAssay AID2102 (Southern Research Specialized Biocontainment Screening …, 2009).
Out of some 1,100 compounds screened, about 210 (19%) were called active. No rule for the calls is given here. The list is a sample of the results. Results with a measured potency or affinity are listed apart.

Test: cell viability loss from selected hits – cytotoxicity control for SV40 T antigen inhibitor project, dose response (AID 2102);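 also: cells exposed to compounds for 72 hours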
Conditions: Host cell viability cytotoxicity counter-screen; series mostly up to 50 µM

| SMILES | outcome |
| --- | --- |
| Cc1nonc1C(=O)N/N=C/c1ccc(O)c(O)c1 | inactive |
| CC(=O)NCCc1c[nH]c2ccc(O)cc12 | inactive |
| COc1ccccc1N1CSC2=C(C#N)C(c3ccc(SC)cc3)CC(=O)N2C1 (configuration not stated) | inactive |
| COc1cc(/C=N/NS(=O)(=O)c2ccc(Br)cc2)ccc1O | inactive |
| CC(=O)c1ccc2c(c1)C1C=CCC1C(C(=O)O)N2 (configuration not stated) | inactive |
| Nc1cc(C(=O)O)c(N)c2c1C(=O)c1ccccc1C2=O | inactive |
| C=CCSC1=NC(=O)/C(=C/c2cccs2)S1 | inactive |
| CCCC1=NN2C(=N)/C(=C\c3ccc(SCc4ccco4)o3)C(=O)N=C2S1 | inactive |
| N=C1/C(=C\c2ccc(SCc3ccco3)o2)C(=O)N=C2SC=NN12 | inactive |
| CN1CCC/C1=C/C=C1\SC(=S)NC1=O | inactive |
| CSC1=NSC2=NC(=O)/C(=C\c3coc4ccccc4c3=O)C(=N)N12 | inactive |
| CN(C)c1ccc(NC(=O)CN2CCC(N3CCCCC3)CC2)cc1 | inactive |
| N#C/C(=C\c1coc2ccc(O)cc2c1=O)C(=O)Nc1nc2ccccc2s1 | inactive |
| O=c1c2cc(O)c(O)cc2oc2cc(O)c(C3OC(CO)C(O)C(O)C3O)c(O)c12 (configuration not stated) | inactive |
| CCOc1cc(NC2CS(=O)(=O)CC2O)c(OCC)cc1NC(=O)c1ccccc1 (configuration not stated) | inactive |
| CC1(C)CC(=O)C(C=Nc2ccc(O)cc2)=C(O)C1 | inactive |
| O=c1c2c3c(sc2n2c(=S)[nH]nc2n1-c1ccccc1)CCC3 | inactive |
| COc1ccc(-n2c(=O)c3c4c(sc3n3c(=S)[nH]nc23)CCC4)cc1 | inactive |
| COCCCn1c(=O)c2ccccc2n2c(=S)[nH]nc12 | inactive |
| O=C(O)CCNc1ccc(NCCC(=O)O)c2c1C(=O)c1ccccc1C2=O | inactive |
| OCc1ccccc1SSc1ccccc1CO | inactive |
| Oc1ccc(-c2nc3ccccn3c2NCc2ccco2)cc1 | inactive |
| Oc1ccc2ccccc2c1C=Nc1ccc(N2CCOCC2)cc1 | inactive |

| SMILES | outcome |
| --- | --- |
| Cc1ccc(-n2nnnc2C(Cl)(Cl)c2nnnn2-c2ccc(C)cc2)cc1 | inactive |
| c1ccc(-c2ccc3c(c2)NCCN3)cc1 | inactive |
| Oc1ccc(/C=N/NC(=S)Nc2cccnc2)cc1 | inactive |
| CCCCC1(C)OC(=O)C(=Cc2ccc(-c3ccc(Cl)c(C(=O)O)c3)o2)C(=O)O1 (configuration not stated) | inactive |
| Nc1nc2ccc(S(=O)(=O)N3CCCCC3)cc2s1 | inactive |
| O=c1c2ccccc2sn1-c1cc(S(=O)(=O)N2CCOCC2)ccc1N1CCCC1 | inactive |
| O=C(O)c1ccccc1NS(=O)(=O)c1cccc(-n2sc3ccccc3c2=O)c1 | inactive |
| C[C@]12CC[C@@H]3c4cc(O)c(O)cc4CC[C@H]3[C@@H]1CC[C@@H]2O | inactive |
| O=C(Nc1ccc(O)cc1)c1ccc(NC(=O)C2CCCO2)cc1 (configuration not stated) | inactive |
| COc1cc([N+](=O)[O-])ccc1NC(=O)Oc1ccc(NC(C)=O)cc1 | inactive |
| O=C1CC(=O)N(Cc2ccco2)C(=O)N1 | inactive |
| COc1ccc(NCC(O)Cn2cnc3c2c(=O)n(C)c(=O)n3C)cc1 (configuration not stated) | inactive |
| CCN(CC)c1ccc(NC(=O)COC(=O)c2ccc3ccccc3n2)cc1 | inactive |
| COc1cc(/C=c2\sc3n(c2=O)CCCN=3)ccc1O | inactive |
| Cc1nn(CC(=O)Nc2ccc(N(C)C)cc2)c(C)c1[N+](=O)[O-] | inactive |
| Cc1cc(=O)oc2c(N)c(O)ccc12 | inactive |
| Cc1cc(C)c2c(c1)NC(C(=O)O)C1CC=CC21 (configuration not stated) | inactive |
| CCOc1cc(/C=N/Nc2ncnc(Cl)c2N)ccc1O | inactive |
| O=c1cc(-c2ccc(O)c(O)c2)oc2c(C3O[C@H](CO)[C@@H](O)[C@H](O)[C@H]3O)c(O)cc(O)c12 (some centres not stated) | inactive |
| O=c1cc(-c2ccc(O)c(O)c2)oc2cc(O)c(C3OC(CO)C(O)C(O)C3O)c(O)c12 (configuration not stated) | inactive |
| COc1cc(/C=N\NC(=O)CNC(=O)c2cccc([N+](=O)[O-])c2)ccc1O | inactive |
| Nc1ccc(OCCCc2c(N)nc(N)nc2N)cc1 | inactive |
| COc1ccccc1NC(=O)Oc1ccc(NC(=O)c2ccco2)cc1 | inactive |

| SMILES | outcome |
| --- | --- |
| S=c1[nH]nc(-c2ccc(Cl)cc2)n1/N=C/C=C/c1ccco1 | inactive |
| Cc1cccc(/C=N/n2c(-c3ccncc3)n[nH]c2=S)c1 | inactive |
| Oc1ccc(-c2cn3ccccc3n2)cc1O | inactive |
| C1=Cc2ccccc2Nc2ccccc21 | inactive |
| C[C@@H]1O[C@@H](OC2C(O)C(OCCc3ccc(O)c(O)c3)OC(CO)C2OC(=O)/C=C/c2ccc(O)c(O)c2)[C@H](O)[C@H](O)[C@H]1O (some centres not stated) | inactive |
| CCOc1cc(/C=C2\N=C3CCCCCN3C2=O)ccc1O | inactive |
| Cc1nc(N)sc1N=Nc1c(C)n(C)n(-c2ccccc2)c1=O | inactive |
| O=Cc1sc(=O)n(Cc2cccc(C(=O)O)c2)c1Cl | inactive |
| CN=c1scc(C)n1/N=C/c1ccc(O)cc1O | inactive |
| CC(C)(C)OC(=O)N/N=C/c1ccc(N2CCOCC2)s1 | inactive |
| O=C(O)c1cc(S(=O)(=O)O)cc(Nc2c3ccccc3nc3ccccc23)c1O | inactive |
| O=C(CSc1nc2ccccc2c(=O)[nH]1)c1ccc(O)c(O)c1 | inactive |
| CN(C)c1ccc(NC(=O)CSc2nnc(-c3cnccn3)n2C)cc1 | inactive |
| O=C1Nc2ccccc2/C1=N\N=C\c1ccc(O)c(O)c1 | inactive |
| CN(C)c1ccc(Nc2cc(Cl)ncn2)cc1 | inactive |
| C/C(CC(=O)Nc1ccc(N(C)C)cc1)=N\NC(=O)c1ccc(Cl)cc1Cl | inactive |
| O=C(N/N=C/c1ccc(O)c(O)c1)c1cccc(S(=O)(=O)N2CCCC2)c1 | inactive |
| COc1ccc(/C=N\NC(=O)c2ccc(=O)[nH]n2)cc1O | inactive |
| N=C1/C(=C/c2ccc(Br)o2)C(=O)N=C2SC(CC(=O)N3CCCC3)=NN12 | inactive |
| CN1CN(C)c2cccc3cccc1c23 | inactive |
| CCOc1ccc(S(=O)(=O)Nc2cc(Sc3ncn[nH]3)c3oc(=O)sc3c2)cc1 | inactive |
| COc1ccc(C2=CC3=C(Br)C(=O)C(C)(OC(=O)c4ccc(Cl)nc4)C(=O)C3=CO2)cc1 (configuration not stated) | inactive |
| CCOc1ccccc1NC(=S)N1CCN(c2ccc(O)cc2)CC1 | inactive |

| SMILES | outcome |
| --- | --- |
| O=C(NC(=S)N1CCN(c2ccc(O)cc2)CC1)c1cccs1 | inactive |
| COc1cc(/C=N/NC(=O)CNC(=O)c2ccco2)ccc1O | inactive |
| O=C(COc1cccnc1[N+](=O)[O-])c1ccc(Cl)s1 | inactive |
| CN(C)c1ccc(NC(=O)c2cccc(N3C(=O)CCC3=O)c2)cc1 | inactive |
| O=C(O)[C@H]1CCCC[C@H]1C(=O)Nc1ccc(Nc2ccccc2)cc1 | inactive |
| CCOc1ccc(-c2nc(=S)[nH][nH]2)cc1 | inactive |
| COc1ccc(/C=N/NC(=O)c2cc(O)c(O)c(O)c2)cc1Cn1cc([N+](=O)[O-])cn1 | inactive |
| C=CCNC(=S)Nc1ccc(N(C)C)cc1 | inactive |
| CCc1cc(C(=O)N/N=C/c2ccc(O)cc2)c2ccccc2n1 | inactive |
| COc1cc(/C=N/NC(=O)c2ccc(Cn3cc([N+](=O)[O-])cn3)o2)cc(Br)c1O | inactive |
| COc1cc(/C=N/NC2=NCCCCC2)ccc1O | inactive |
| ClC(Cl)(c1nnnn1-c1ccccc1)c1nnnn1-c1ccccc1 | inactive |
| Oc1ccc(C2CNCCc3c2cc(O)c(O)c3Cl)cc1 (configuration not stated) | inactive |
| S=c1[nH]nc(-c2n[nH]c3c2CCC3)n1/N=C/C=C/c1ccco1 | inactive |
| COc1cc(/C=N/NC(=O)CCn2nnc3ccccc32)ccc1O | inactive |
| CC(C)C(=O)Nc1ccc(O)c(-c2csc(N)n2)c1 | inactive |
| Cc1cc2cc3c(N)[nH]nc3nc2cc1C | inactive |
| O=S(=O)(c1ccc(NC(=S)N/N=C/c2ccc(O)c(O)c2)cc1)N1CCOCC1 | inactive |
| CN(C)C(=S)Nc1ccc(N2CCOCC2)cc1 | inactive |
| Oc1ccc(NC(=S)Nc2ccccc2)cc1 | inactive |
| O=C(CN1C(=O)/C(=C/c2ccco2)SC1=S)Nc1ccc(O)c(C(=O)O)c1 | inactive |
| O=C1/C(=C/C=C/c2ccco2)SC(=S)N1NS(=O)(=O)c1ccccc1 | inactive |
| CCCCCCNC(=O)N[C@H](C(=O)NCCC[C@H]1CN2C(=NC[C@H]2C)N1CCC(c1ccccc1)c1ccccc1)C(C)O (some centres not stated) | inactive |

| SMILES | outcome |
| --- | --- |
| Cc1nn(-c2ccccc2)c2[nH]c(=O)c(CNc3ccc(N4CCOCC4)cc3)cc12 | inactive |
| COc1cc(CNc2ccc3c(c2)OCCO3)ccc1OCC(N)=O | inactive |
| COc1ccc(/C=N/Nc2nc(N3CCCC3)nc(N3CCCC3)n2)cc1O | inactive |
| COc1cccc(C=Nc2ccc(N3CCOCC3)cc2)c1O | inactive |
| Cc1cc(C)nc(SSc2nc(C)cc(C)n2)n1 | inactive |
| CN1C=CC=C/C1=C(\C#N)c1nc2ccccc2[nH]1 | inactive |
| O=Cc1cccn1-c1ccc(O)cc1 | inactive |
| Cc1ccc(NC(=O)CN2C(=O)N/C(=C/c3cccn3-c3ccc(C(=O)O)cc3)C2=O)cc1 | inactive |
| O=C(O)C1Nc2c(O)cc(Cl)c([N+](=O)[O-])c2C2C=CCC12 (configuration not stated) | inactive |
| CN(C)c1ccc(NC(=O)CSc2nc3c(c(=O)[nH]2)CCCC3)cc1 | inactive |
| O=C1C(=Cc2ccc(Br)o2)C(=O)c2ccccc21 | inactive |
| Cc1ccc(C2=NOC(=O)/C2=C\c2ccc(C)o2)cc1 | inactive |
| CC1=NOC(=O)/C1=C\c1ccc(-c2ccc(Cl)c(C(=O)O)c2)o1 | inactive |
| O=C1ON=C(c2ccccc2)/C1=C\c1ccco1 | inactive |
| Nc1nc[nH]c(=O)c1N=Cc1ccccc1 | inactive |
| O=C(c1ccco1)N1CCCC(Nc2ccc3c(c2)OCCO3)C1 (configuration not stated) | inactive |
| c1cncc(CNc2ccc3c(c2)OCO3)c1 | inactive |
| O=C(c1ccc2ccccc2c1)N1CCN(c2ccc(O)cc2)CC1 | inactive |
| N#C/C(=C\c1ccc(O)c(O)c1)C(=O)c1ccc(O)c(O)c1 | inactive |
| CCOC(=O)c1ccc2c(c1)C1C=CCC1C(C(=O)O)N2 (configuration not stated) | inactive |
